Consider 40 molecules from PubChem BioAssay (NCI).

About 83,000 compounds went through this panel and 20% of them were active in at least one assay; those are over-represented in the sample as a whole.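 Testing used 96-well plates and a 48-hour single-concentration exposure. Example: -40 means 40% of the starting cells died.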 The source made the active and inactive calls.

The experiment has as its system NCI/ADR-RES ovarian. Kind of experiment: NCI-60 one-dose screen, 48 h (100 = growth as untreated, 0 = no growth, -100 = all killed). To be noted: 10 µM unless noted. As to the method:
Growth inhibition of the NCI/ADR-RES human […] tumor cell line is measured as a screen for anti-cancer activity. Cells are grown in 96 well plates and exposed to the test compound for 48 hours. Compounds are tested at a single concentration, which is 10^-5 M for most compounds. The reported endpoint is percent growth (GI% or GIPRCNT), where numbers from 0 - 100% represent growth inhibition, and numbers from -100% - 0 represent cell death. For example, a value of 40 represents 60% growth inhibition. A value of 0 means no net growth occurred over the course of the experiment. A value of -40 indicates 40% of cells at the beginning of the experiment died by the end of the experiment. A value of -100 means all cells are dead at the end of the experiment.
NCI-60 Human Tumor Cell Lines Screen was performed using the standard one-dose NCI protocol, which is described in more detail at https://dtp.cancer.gov/discovery_development/nci-60/default.htm.
Compounds with GIPRCNT values below 10 were considered active. Activity score was based on GIPRCNT using the following formula: […]
Score is 0 for GIPRCNT values of 100 or above, 50 for GIPRCNT values of 0, and 100 for GIPRCNT values of -100.
As for `N#CCCN=Nc1c(O)[nH]c2ccc(F)cc12`, the growth is 98.7% (inactive).

In the case of `Cc1nc2c3c(-c4ccccc4)c(-c4ccccc4)oc3ncn2n1`, the growth is 94.1% (inactive).

As to `O=C(/C=C/c1ccccc1)c1ccc(O)c(CN2CCN(c3cc4c(cc3F)c(=O)c(C(=O)O)cn4C3CC3)CC2)c1`, the growth is 49% (inactive).

Turning to `OCCN1CCN(c2nc(Nc3ccc(-c4nc5ccccc5[nH]4)cc3)c3cn[nH]c3n2)CC1`, the growth was -77.3% (active).

For the molecule `CCOc1ccc(C(C)=O)cc1NC(=O)c1cccc(-c2nnn(CC)n2)c1`, the growth is 25.2% (inactive).

`O=S(=O)(Nc1ccc(OC(F)F)cc1)c1ccc(-c2cnc(C3CC3)o2)cc1`: the growth was 41.5% (inactive).

Take `O=C(Nc1ccccc1Cl)c1ccc(NC2=C(Cl)C(=O)N(C3CCCCC3)C2=O)cc1`: the growth is 78.4% [30 µM] (inactive).

With `CCn1c(Cc2ccccc2Nc2c(Cl)cccc2Cl)nnc1SCC(=O)NN1C(=O)/C(=C/c2cc(OC)c(O)c(OC)c2)SC1=S`, the growth is 88.6% (inactive).

On to `CN1CCN(c2nc(NCCCCNc3ccnc4cc(Cl)ccc34)c3ccccc3n2)CC1`, for which the growth was 95.3% (inactive).

For the molecule `O=C1c2cc3c(cc2-c2c1c1ccc(Cl)cc1c(=O)n2CCCN1CCOCC1)OCO3`, the growth was 45.9% (inactive).

Take `CCCCCCCCCCCCC[N+](C)(C)Cc1ccccc1`: the growth was 90.2% (inactive).

In the case of `Fc1ccc(CNc2cccc3[nH]c(C(F)(F)F)nc23)cc1`, the growth is 100% (inactive).

Regarding `Oc1cccc(-c2nc(N3CCOCC3)c3c4c(sc3n2)CCCC4)c1`, the growth was 52.1% (inactive).

Regarding `C#CCOc1ccc2ncnc(N3CCC(NC(=O)CCl)CC3)c2c1`, the growth was 88.2% [8.25 µM] (inactive).

As for `COc1ccc(CN2c3ccccc3Sc3ccccc32)cc1O`, the growth is 18.5% (inactive).

In the case of `Cc1cc(C)nc(SC2=C(Nc3ccc(C)c(Cl)c3)C(=O)N(Cc3ccccc3)C2=O)n1`, the growth was 62.8% [30 µM] (inactive).

In the case of `CN1CCN(CCCOc2cccc3nc(Nc4ccc(Cl)c(F)c4)ccc23)CC1`, the growth is 49.7% (inactive).

With `N#C/C(=C\c1ccc(-c2cc(C(F)(F)F)ccc2Cl)o1)c1nc(-c2ccco2)cs1`, the growth was 106% (inactive).

On to `Cc1oc(-c2ccc(Cl)cc2Cl)cc1C(=O)Nc1nccs1`, for which the growth was 89.6% (inactive).

Consider `CN(C)S(=O)(=O)c1cccc(-c2nc3sc4c(c3c(=O)[nH]2)CCCC4)c1`, for which the growth is 29.5% (inactive).

Turning to `COc1cc(-c2nc3cc(Cl)c(Cl)cc3[nH]2)ccc1OCC(=O)N=Nc1c(O)[nH]c2ccccc12`, the growth is 85.3% (inactive).

`Cc1ccc(NC(=O)C2CCC(CN3CCN(C)CC3)CC2)cc1Nc1nccc(-c2cccnc2)n1` (stereo not given): the growth was 97.5% (inactive).

`CC(=O)c1cc(C(=O)c2ccc3c(c2)Sc2ccccc2N3)n2ccccc12`: the growth was 22.1% (inactive).

As for `CC(C)(CCCN=C(N)Nc1ccc(Cl)cc1)c1ccc(F)cc1`, the growth was 73.8% (inactive).

Turning to `COc1ccc(Nc2nc(SC)nc(-c3cccc([N+](=O)[O-])c3)c2C#N)cc1`, the growth was 57.9% (inactive).

Consider `CC(C)CSc1nc(N)nc2c1ncn2C1OC(CO)C(O)C1O` (stereo not given), for which the growth was 103% (inactive).

For `COC[C@H](C)n1c(C2CCOCC2)nc2cnc3cc(-c4c(C)noc4C)c(OC)cc3c21`, the growth is 54.2% (inactive).

In the case of `COc1ccc(CN2c3ccccc3Oc3ccccc32)cc1F`, the growth was 41.5% (inactive).

For the molecule `CCCCC(=O)OCC1OC(n2cnc3c(=S)nc[nH]c32)C(OC(=O)CCCC)C1OC(=O)CCCC` (stereo not given), the growth is 19.6% (inactive).

With `COc1ccc(NC(=O)c2ccc(/C=C/C(=O)c3ncc[nH]3)cc2)cc1`, the growth is 77.4% (inactive).

As to `CC1=CC(=NN=c2cc(C)n([O-])c(C)c2)C=C(C)[N+]1=O`, the growth is 111% (inactive).

As to `Cc1cc(N2CCN(C)CC2)nc(NC2CCCC(Nc3ccnc4cc(Cl)ccc34)C2)n1` (stereo not given), the growth is 18.7% (inactive).

Take `O=C(Cc1ccc(/C=C/C(=O)c2ncc[nH]2)cc1)Nc1ccc(F)cc1`: the growth was 14.5% (inactive).

Turning to `NC(=NC1C2CC3CC(C2)CC1C3)Nc1ccc(I)cc1` (stereo not given), the growth was 49.5% (inactive).

On to `CCN(CC)S(=O)(=O)c1ccc(OC)c(NC(=O)c2[nH]c(C)c3c2CCCCC3=O)c1`, for which the growth was 40.2% (inactive).

Regarding `COc1cc(/C=C/c2cc(/C=C/c3ccc(O)c(OC)c3)n(-c3c(C)cccc3C)c(=O)n2)ccc1O`, the growth was 12.6% (inactive).

For `COc1cc(/C=C/C(=O)c2ccc(O)c(CN3CCN(c4cc5c(cc4F)c(=O)c(C(=O)O)cn5C4CC4)CC3)c2)cc(OC)c1OC`, the growth is 54.6% (inactive).

With `c1ccc(CCNc2ncnc3[nH]ncc23)cc1`, the growth is 97.9% (inactive).

Turning to `O=C(CCl)Oc1ccc(-c2ccccc2)c(Br)c1`, the growth is 103% (inactive).

Take `Cn1c(NCCc2ccc(O)c(O)c2)nc2c1c(=O)n(Cc1ccc(Br)cc1)c(=O)n2C`: the growth is 82.5% (inactive).
